The source of these data is PubChem BioAssay (NCATS).

Assay [1] concerns the target Glutathione peroxidase 1 (Homo sapiens) (UniProt P07203). In words: Primary qHTS Assay for Inhibitors of Recombinant Selenoprotein Glutathione Peroxidase 1 (GPX1) (AID 1845191). Further: nearly all actives have a fitted effect of over 65% in size. On activity, negative = inhibition: on the % scale 0 is the no-effect control and ±100 the full control effect. Summed up:
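GR-coupled assay: compounds preincubated 30 min at room temperature with GPX1, then reaction started with CHP; final 10 nM GPX1, 1 mM GSH, 0.5 mM CHP, 0.5 mM NADPH, 100 nM GR, 0.01% BSA, pH 7.5 Tris buffer. NADPH fluorescence (340/450 nm) read at 0 and 15 min.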
On the technique in general: In qHTS, concentration-response curves come from the screen itself.

Assay [2] concerns the target Phospholipid hydroperoxide glutathione peroxidase GPX4 (Homo sapiens) (UniProt P36969). In words: Primary qHTS Assay for Inhibitors of Recombinant Selenoprotein Glutathione Peroxidase 4 (GPX4) (AID 1845192). Further: nearly all actives have a fitted effect of over 65% in size. On activity change, negative = inhibition: series mostly up to about 50 µM; on the % scale 0 is the no-effect control and ±100 the full control effect. Summed up: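 GR-coupled assay: recombinant GPX4 preincubated 30 min with compound at room temperature; final 200 nM GPX4, 1 mM GSH, 0.5 mM cumene hydroperoxide, 0.5 mM NADPH, 100 nM GR, 0.01% BSA, pH 7.5 Tris. NADPH fluorescence (340/450 nm) read at 0 and 15 min.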

Assay [3] addresses Luciferin 4-monooxygenase (Photinus pyralis) (UniProt P08659). The assay is described as follows: Primary firefly luciferase (FLuc) qHTS assay for identification of artifact compounds. (AID 1845220). Further: nearly all actives have a fitted effect of over 60% in size.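 On activity change, negative = inhibition: series mostly up to about 54 µM; plate controls were DMSO vehicle for no effect and no enzyme for full effect.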 Summed up: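 Titrated compounds were incubated 15 min at RT, protected from light, with luciferin and ATP at 10 uM; reaction started with 10 nM FLuc, luminescence imaged at 5 min, and concentration-response fitted by Hill equation.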

The nature of assay [4]: Primary fluorescence-based thiol-reactive (MSTI) qHTS assay for identification of artifact compounds. (AID 1845221). Further: nearly all actives have a fitted effect of over 65% in size. Further: potency means the concentration at half of the fitted maximal effect.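 On activity change, negative = thiol reactive: series mostly up to about 54 µM; thiol-reactive compounds lower the probe fluorescence signal.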 In outline: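 A multi-concentration qHTS design tested compounds against 4 uM MSTI, pH 7.4 phosphate-buffered saline. Plates were protected from light for 1 h at room temperature before imaging fluorescence.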
Assay [5] relates to Nanoluciferase (engineered Oplophorus gracilirostris luciferase). The assay is described as follows: Primary Nanoluciferase (NLuc) qHTS assay for identification of artifact compounds. (AID 1845222).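 Further: NLuc secreted into diluted conditioned medium of S16 cells; series mostly up to about 54 µM; 0% = DMSO and -100% = no enzyme.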 Summed up:
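qHTS format, against NLuc in S16 cell-conditioned medium. Nano-Glo substrate 1:100 was added after 15 min at room temperature. Luminescence was taken after a further 5 min.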

Values without a mark were called inactive. Records with an inconclusive call do not appear. The source made the active and inactive calls. The call rests on the fitted dose curve; in most records, active means well fitted curve in the direction sought with a large enough effect; inconclusive means small, poorly fitted or top-dose-only effect, or another doubt; inactive means no such curve, though single readings can be large; an effect the other way counts as inactive or inconclusive.

Chain of Phospholipid hydroperoxide glutathione peroxidase GPX4 (Homo sapiens) (P36969 whole entry, looked up): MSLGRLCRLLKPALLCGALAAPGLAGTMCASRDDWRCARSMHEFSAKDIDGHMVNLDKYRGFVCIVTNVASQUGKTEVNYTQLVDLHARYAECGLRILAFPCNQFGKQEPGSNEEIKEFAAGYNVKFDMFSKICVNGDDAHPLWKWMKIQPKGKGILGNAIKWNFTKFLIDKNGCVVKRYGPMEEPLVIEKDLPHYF
Chain of Glutathione peroxidase 1 (Homo sapiens) (P07203 whole entry, looked up): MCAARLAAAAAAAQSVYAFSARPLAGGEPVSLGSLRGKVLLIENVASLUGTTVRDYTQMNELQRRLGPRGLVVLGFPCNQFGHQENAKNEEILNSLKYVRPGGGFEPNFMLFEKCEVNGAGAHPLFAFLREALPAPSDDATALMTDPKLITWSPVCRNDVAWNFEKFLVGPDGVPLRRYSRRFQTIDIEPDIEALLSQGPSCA

Turning to `C=CC(C)(O)CC/C=C(\C)C(=O)OC1C(O)C(CO)OC(OC(=O)C23CCC(C)(C)CC2C2=CCC4C5(C)CCC(OC6OC(COC7OCC(OC(C)=O)C(O)C7OC7OC(COC(C)=O)C(O)C(O)C7OC(C)=O)C(O)C(O)C6OC6OCC(O)C(O)C6O)C(C)(C)C5CCC4(C)C2(C)C(O)C3O)C1OC1OCC(OC2OCC(O)C(OC3OCC(O)C(O)C3O)C2O)C(O)C1O` (stereo not given), the figures for the activity, negative = inhibition in assay [1] and in assay [5] were -15.5% [at 9.52 µM] and 0% [at 6.45 µM], respectively. The outcome in assay [2] is “inactive [at 9.73 µM]”; in assay [3] it was “inactive [at 6.45 µM]”. The activity change, negative = thiol reactive in assay [4] is 140% [at 6.41 µM].

Take `C[C@@H](NC(=O)[C@H](O)c1cc(F)cc(F)c1)C(=O)N[C@@H]1C(=O)N(C)c2ccccc2-c2ccccc21`: the Potency entry in assay [1], in assay [2], in assay [3], in assay [4] and in assay [5] was “inactive” throughout.

On to `CCOc1cccc(NC(=O)c2ccc(N3CCCC3)c(C(F)(F)F)c2)c1`, for which the Potency entry in assay [1], in assay [2], in assay [3], in assay [4] and in assay [5] was “inactive” in each case.

Turning to `CCC(C)C(=O)OC12C(OC(C)=O)C(C)C3(O)C(C=C(CO)CC4(O)C(=O)C(C)=CC43)C1C2(C)C` (stereo not given), the Potency entry in assay [1], in assay [2], in assay [3], in assay [4] and in assay [5] was “inactive” each time.

`O=C(NCCCNc1nc(Nc2cccc(CN3CCOCC3)c2)ncc1C1CC1)C1CCC1`: the Potency entry in assay [1], in assay [2], in assay [3], in assay [4] and in assay [5] was “inactive” each time.

Take `COc1cc2c(Nc3cc(F)c(Cl)c(Cl)c3)ncnc2cc1OCC1CCCN(C)CCC1`: the Potency entry in assay [1], in assay [2], in assay [3], in assay [4] and in assay [5] was “inactive” each time.

As to `C=C1C(=O)OC2/C=C(/C)C3=CC(=O)C(C)(CC(OC(=O)/C(C)=C/COC(C)=O)C12)O3` (stereo not given), the Potency result in assay [1], in assay [2], in assay [3] and in assay [5] was “inactive” each time. For the same compound, the Potency in assay [4] is 4120 nM (active).

On to `COc1ccc(C2=NC(c3ccc(Cl)cc3)C(c3ccc(Cl)cc3)N2C(=O)N2CCNC(=O)C2)c(OC(C)C)c1` (stereo not given), for which the Potency result in assay [1], in assay [2], in assay [3], in assay [4] and in assay [5] was “inactive” each time.

Take `CC(=O)OC1CC(C)(C(=O)O)CC2C3=CC(=O)C4C5(C)CCC(OC6OC(C(=O)O)C(O)C(O)C6OC6OC(C(=O)O)C(O)C(O)C6O)C(C)(C)C5CCC4(C)C3(C)CCC12C` (stereo not given): the Potency result in assay [1] and in assay [2] was “inactive” in each case. The activity change, negative = inhibition in assay [3] was -10.2% [at 11.6 µM]. In addition, the activity change, negative = thiol reactive in assay [4] is 9.23% [at 11.5 µM]. In addition, in assay [5], the activity, negative = inhibition is -14.5% [at 11.6 µM].

In the case of `CCCCCCCCC(=O)N[C@H](CN1CCCC1)[C@H](O)c1ccc2c(c1)OCCO2`, the Potency result in assay [1], in assay [2], in assay [3], in assay [4] and in assay [5] was “inactive” in each case.

For `Cc1cc(-c2cnc(N)c3c(-c4ccc5scnc5c4)csc23)n(C)n1`, the Potency entry in assay [1], in assay [2], in assay [3], in assay [4] and in assay [5] was “inactive” throughout.

As for `COc1cc(N2CCC(O)CC2)ccc1Nc1nc(Nc2ccccc2S(=O)(=O)C(C)C)c2[nH]cnc2n1`, the Potency entry in assay [1], in assay [2], in assay [3] and in assay [5] was “inactive” in each case. For the same compound, the Potency in assay [4] was 1680 nM (active).

With `COc1ccc(CCCN2CCC(COC(c3ccccc3)c3ccccc3)CC2)cc1`, the Potency entry in assay [1], in assay [2], in assay [3], in assay [4] and in assay [5] was “inactive” each time.

As to `CC1(C)CN(C(=O)c2ccc(-c3cccc4nc(NC(=O)C5CC5)nn34)cc2)C1`, the Potency result in assay [1], in assay [2], in assay [3], in assay [4] and in assay [5] was “inactive” throughout.

For `O=S(=O)(NCc1cccc2ccccc12)c1cc(Cl)c(Oc2cccc(N3CCNCC3)c2)s1`, the Potency entry in assay [1], in assay [2], in assay [3], in assay [4] and in assay [5] was “inactive” throughout.

Take `CC(=O)O[C@H]1CC2C(COC(=O)CC(C)C)=CO[C@@H](OC(=O)CC(C)C)C2[C@]12CO2` (stereo not given in full): the Potency entry in assay [1], in assay [2], in assay [3], in assay [4] and in assay [5] was “inactive” in each case.

Take `CN1CCC(c2cn(C)c3ccc(OS(=O)(=O)c4c(F)cccc4F)cc23)CC1`: the Potency result in assay [1], in assay [2], in assay [3], in assay [4] and in assay [5] was “inactive” each time.

In the case of `COC(=O)c1ccc(N2CCN(C)CC2)c(NC(=O)c2cccc(OC)c2)c1`, the Potency entry in assay [1], in assay [2], in assay [3], in assay [4] and in assay [5] was “inactive” in each case.

As for `C/C=C(\C)C(=O)OC1C(C)C2(O)C(C=C(CO)CC3(O)C(=O)C(C)=CC32)C2C(C)(C)C12OC(=O)C(C)C` (stereo not given), the Potency entry in assay [1], in assay [2], in assay [3], in assay [4] and in assay [5] was “inactive” each time.

For the compound `COc1ccc(C[C@H]2COC(=O)[C@@H]2Cc2ccc(O[C@@H]3O[C@H](CO)[C@@H](O)[C@H](O)[C@H]3O)c(OC)c2)cc1OC`, the Potency entry in assay [1], in assay [2], in assay [3], in assay [4] and in assay [5] was “inactive” in each case.

Turning to `C[C@@]12C(=O)N(c3ccc(C(=O)Nc4cccc5cccnc45)cc3)C(=O)[C@@H]1[C@@H]1C=C[C@H]2C1`, the Potency result in assay [1], in assay [2], in assay [3], in assay [4] and in assay [5] was “inactive” throughout.

Turning to `CC(=O)OC(C)(C)/C=C/C(=O)[C@](C)(O)[C@H]1C(O)C[C@@]2(C)[C@@H]3CC=C4[C@@H](C=C(O[C@@H]5O[C@H](CO)[C@@H](O)[C@H](O)[C@H]5O)C(=O)C4(C)C)[C@]3(C)C(=O)C[C@]12C` (stereo not given in full), the Potency entry in assay [1], in assay [2], in assay [3], in assay [4] and in assay [5] was “inactive” in each case.

On to `COc1cc(C(=O)NCC2(N(C)C)CCCC2)cc(OC)c1OCc1ccccc1`, for which the Potency entry in assay [1], in assay [2], in assay [3], in assay [4] and in assay [5] was “inactive” throughout.

With `c1cc(NCCc2c[nH]c3ccccc23)cc(Nc2ccncc2)c1`, the Potency result in assay [1], in assay [2], in assay [3] and in assay [5] was “inactive” throughout. For the same compound, the Potency in assay [4] is 2670 nM (active).

In the case of `C/C=C/CCC1Cc2cc(O)c(CCCC)c(O)c2C(=O)O1` (stereo not given), the Potency result in assay [1], in assay [2], in assay [3], in assay [4] and in assay [5] was “inactive” throughout.
